Measured values reported in ChEMBL document CHEMBL3988442, “University of Dundee, Small-Polar-MMV Screening Library” (2021).

Assays:
[1] = molecular target: T1, Aspartate--tRNA(Asp/Asn) ligase (Mycobacterium tuberculosis (strain ATCC 25618 / H37Rv)) (UniProt P9WFW3); assay: Assay for Asp RNA synthetase-1 from Mycobacterium tuberculosis; type: functional; set-up: scale not given: direction of the effect not stated beside the values; settings: 30 µM; note: in the data most compounds retested in dose-response had high values
T1 sequence (whole entry): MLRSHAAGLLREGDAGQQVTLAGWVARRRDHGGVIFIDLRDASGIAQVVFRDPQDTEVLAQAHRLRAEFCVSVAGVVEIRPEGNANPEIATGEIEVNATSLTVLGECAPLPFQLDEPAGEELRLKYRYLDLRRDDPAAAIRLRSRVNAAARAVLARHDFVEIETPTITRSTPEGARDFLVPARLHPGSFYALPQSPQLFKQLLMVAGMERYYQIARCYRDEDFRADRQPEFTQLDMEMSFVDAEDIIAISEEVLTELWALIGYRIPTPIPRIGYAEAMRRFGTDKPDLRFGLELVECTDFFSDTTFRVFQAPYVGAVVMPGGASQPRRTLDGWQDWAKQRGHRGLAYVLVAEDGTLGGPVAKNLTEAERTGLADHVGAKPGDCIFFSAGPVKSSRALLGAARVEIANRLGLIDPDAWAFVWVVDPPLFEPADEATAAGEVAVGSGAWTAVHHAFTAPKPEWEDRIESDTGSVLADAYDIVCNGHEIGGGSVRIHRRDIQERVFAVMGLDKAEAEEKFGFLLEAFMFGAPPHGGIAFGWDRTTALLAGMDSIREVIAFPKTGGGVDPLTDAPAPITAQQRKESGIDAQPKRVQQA

[2] = molecular target: Shiga toxin 2 (Escherichia coli O157:H7) (UniProt P09385+P09386); assay: E. coli 0.157:H7 Shiga Toxin SOP - stx2 screening assay; type: functional; set-up: scale not given: direction of the effect not stated beside the values; settings: 30 µM

Row | SMILES | Percent Effect [1] [%] | Percent Effect [2] [%]
1 | Cc1cc(CN2CCN(C(=O)NCc3ccc(C)s3)CC2)no1 | -8.25 | 0.0703
2 | COc1ccc(F)cc1CN1CCCC(c2cc(C(N)=O)[nH]n2)C1 (configuration not stated) | -5.13 | 1.05
3 | CCCC(=O)N1CCC2(CC1)CC(NC(C)=O)c1ccccc1O2 (configuration not stated) | -5.26 | -24.9
4 | O=C(c1cnco1)N1CCCC(Cc2nccs2)C1 (configuration not stated) | 1.57 | -2.47
5 | Cn1cc(-c2ncnc3c2CCN(C(=O)N2CCOCC2)CC3)cn1 | -8.2 | -1.95
6 | CN(Cc1cn2c(n1)CN(c1ncc(F)cn1)CC2)Cc1ccco1 | 2.34 | -8.28
7 | CCc1nnc(CN2CCN(C(=O)c3cc4ccccc4[nH]3)CC2)o1 | -2.68 | 8.5
8 | CNc1cc(CNC(=O)c2ccccc2)nc(-c2ccncc2)n1 | -4.09 | 11.3
9 | CC(C)c1nn(C)c(N2CCOCC2)c1CN[C@H](C)CO | -1.94 | 30.8
10 | Cc1ccc(N2CC3(COCCN(Cc4nccs4)C3)OCC2=O)s1 (configuration not stated) | 7.04 | -13.5
11 | CCn1cc(CN2CCCC(CO)(CCc3ccccc3)C2)c(C)n1 (configuration not stated) | 0.494 | -5.78
12 | COCCC(=O)N1CCC(c2noc3nc(C)cc(C(F)(F)F)c23)CC1 | 1.68 | 8.3
13 | CCn1cnnc1C1CCN(C(=O)c2cccc3c2ccn3C)CC1 | -3.52 | -25.8
14 | CCC(O)CN1CCN(C(=O)c2cccn2Cc2ccccc2)CC1 (configuration not stated) | -0.0571 | 16.8
15 | CCn1c(C(=O)N2CCN(C(=O)COC)CC2)cc2ccccc21 | -7.07 | -41.5
16 | CCN(C(=O)Nc1cccnc1OC)C1CC1 | -1.21 | -24.9
17 | CCc1n[nH]c(C2CN(CC(=O)NCCc3ccsc3)CCO2)n1 (configuration not stated) | -5.2 | -20.2
18 | COc1cc2ncn(CC(=O)NCCCN(C)C)c(=O)c2cc1OC | -2.9 | -29.9
19 | COc1ccc(C2=CCN(C(=O)C3CC(=O)N(C4CC4)C3)CC2)cc1 (configuration not stated) | 1.54 | 2.8
20 | Cn1cnc2c1CCN(Cc1cccc(C(N)=O)c1)C2 | -3.03 | -13.1
21 | CCn1ccnc1-c1nc2cc(S(=O)(=O)N3CCCC3)ccc2n1C | -4.2 | -15.7
22 | Cn1nc(C#N)c2c1CN(C(=O)c1cccnc1)CCC2 | 7.3 | -7.73
23 | Cc1nc(C(=O)N2CCC(Cc3cnc4[nH]ccc4c3)C2)co1 (configuration not stated) | 1.31 | 62.2
24 | Cc1ccc(N2CCCC(NCc3nc(C)c(C)o3)C2)nn1 (configuration not stated) | -0.975 | -14.9
25 | CS(=O)(=O)NC[C@]12COC[C@H]1CN(C(=O)c1ccoc1)C2 | 0.452 | -5.39
26 | CN(C)c1nc2c(c(=O)[nH]1)CCN(C(=O)c1cccc3nccnc13)C2 | 4.01 | -35
